Values joined by “and” are separate entries in the source; they are usually repeats but may differ in a detail not shown here. Identical values can stand only once. Active and inactive are the calls of the source. The calls were made as follows: active = hit-call score of the fitted dose curve at least 0.9, where 1 is the maximum; inactive = score below 0.9.
Assay: BSK_hDFCGF_SRB: Viability Assessment in the BioMAP Diversity Plus: hDFCGF Assay (AID 2283061);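 also: cells exposed to compound for 24 h before the read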
Conditions: primary human foreskin fibroblasts
Protocol: BSK_hDFCGF is a cell-based, multiplexed-readout assay that uses foreskin fibroblast, a human skin primary cell, with measurements taken at 24 hours after chemical dosing in a 96-well plate.BSK_hDFCGF_SRB is an assay component measured in the BSK_hDFCGF assay. It measures 0.1% sulforhodamine related to cell death using Sulforhodamine staining technology.Data from the assay component BSK_hDFCGF_SRB was analyzed into 1 assay endpoint. This assay endpoint, BSK_hDFCGF_SRB, was analyzed with bidirectional fitting relative to DMSO as the negative control and baseline of activity. Using a type of viability reporter, gain or loss-of-signal activity can be used to understand changes in the signaling. Furthermore, this assay endpoint can be referred to as a primary readout, because this assay has produced multiple assay endpoints where this one serves a signaling function. To generalize the intended target to other relatable targets, this assay endpoint is annotated to the cell morphology intended target family, where the subfamily is cell conformation.
The levels of cell surface (or secreted, indicated by the prefix "s") biomarker endpoints were measured by ELISA. Overt cytotoxicity to cells in confluent adherent cultures (all systems other than the BT system) was assessed by measuring total protein levels using sulforhodamine B (SRB) staining in parallel cultures at the time of biomarker measurements, indicated as SRB endpoints. For proliferation assays for adherent cell types, individual cell types are cultured at sub-confluence and relative cell numbers quantified by SRB staining at time points optimized for each system (48 h: 3C and CASM3C systems; 72 h: BT and HDF3CGF systems; 96 h: SAg system). SRB was performed by staining cells with 0.1% SRB after fixation with 10% TCA and reading wells at 560 nm.Viability and proliferation of PBMC (T cells) was quantified by Alamar Blue reduction for the SAg and BT systems. For PBMC viability (referred to as PBMC Cytotoxicity within the assay endpoint names), cells were plated (75,000/well in a 96-well plate) and then chemical samples added for 1 h before addition of activators, SEB and TSST-1 (20 ng/mL final concentration each). Cells were incubated for 90 h. Then, Alamar Blue (20 uL/well) (Invitrogen, Cat DAL1100) was added for 6 h, and the plates were read with a fluorescence microplate reader at 546/580 nm (excitation/emission). For PBMC proliferation, cells were plated and activated as above but incubated for only 16 h prior to addition of Alamar Blue. Plates were read after 6 h.

| Structure (SMILES) | outcome | AC50 |
| --- | --- | --- |
| CCCCNc1ccc(NCCCC)c2c1C(=O)c1ccccc1C2=O | inactive | – |
| Nc1ccc(N)c(Cl)c1 | – | 32.3 µM (active) and 32.1 µM (active) |
| O=c1c2ccccc2oc2ccccc12 | inactive | – |
| O=C(c1ccc(O)cc1)c1ccc(O)cc1O | inactive | – |
| CCO[Si](CCCN=C=O)(OCC)OCC | inactive | – |
| O=Nc1ccc(O)cc1 | inactive | – |
| C=CC(=O)OCC(Br)CBr (stereo unspecified) | – | 9.67 µM (active) |
| CO[Si](OC)(OC)c1ccccc1 | inactive | – |
| C=C[Si](OC(C)=O)(OC(C)=O)OC(C)=O | inactive | – |
| N#[N+]c1ccc2c(S(=O)(=O)[O-])cccc2c1O | inactive | – |
| CC(C)(c1cc(Br)c(OCCO)c(Br)c1)c1cc(Br)c(OCCO)c(Br)c1 | – | 16.2 µM (active) |
| COCc1c(C(C)C)nc(C(C)C)c(/C=C/[C@@H](O)C[C@@H](O)CC(=O)O)c1-c1ccc(F)cc1 | – | 0.32 µM (active) |
| O=C1CCCN1CCO | inactive | – |
| CC1OC1C1CCC2(C)OC2C1 (stereo unspecified) | inactive | – |
| COc1ccc2nc(N)sc2c1 | inactive | – |
| c1ccc2c(c1)ccc1cc3c(ccc4ccccc43)cc12 | inactive | – |
| CC(C)C(=O)C(C)C | inactive | – |
| CCCCC(CC)COC(=O)c1ccccc1O (stereo unspecified) | – | 14.4 µM (active) |

| Structure (SMILES) | outcome | AC50 |
| --- | --- | --- |
| CCCCCCCCc1ccc(Nc2ccc(CCCCCCCC)cc2)cc1 | inactive | – |
| C=CCOc1c(Br)cc(Br)cc1Br | – | 25.7 µM (active) |
| C#CC1(O)CC[C@H]2[C@@H]3CCC4=CCCC[C@@H]4[C@H]3CC[C@@]21C (stereo partly specified) | – | 35.2 µM (active) |
| C=CCOCC(O)CCl (stereo unspecified) | inactive | – |
| c1ccc(-c2ccccn2)nc1 | inactive | – |
| CCO[Si](C)(OCC)OCC | inactive | – |
| CCOC(=O)c1ccccc1C(=C1C=C(Br)C(=O)C(Br)=C1)c1cc(Br)c(O)c(Br)c1 | inactive | – |
| S=C(NC1CCCCC1)NC1CCCCC1 | inactive | – |
| C/C=C\C/C=C/CCCCCCCCOC(C)=O | – | 31.7 µM (active) |
| CCOc1nc(F)cc2nc(S(=O)(=O)Nc3c(Cl)cccc3C(=O)OC)nn12 | inactive | – |
| O=C(Nc1ccccc1SSc1ccccc1NC(=O)c1ccccc1)c1ccccc1 | inactive | – |
| CCCCC/C=C\C/C=C\CCCCCCCC(=O)OC | – | 31.5 µM (active) |
| c1ccc2c(c1)ccc1ncccc12 | inactive | – |
| C=CC=CC=CCCCCC | inactive | – |
| CCCCC(CC)COCC1CO1 (stereo unspecified) | inactive | – |
| CCCCCCCCCCCCCCCC[N+](C)(C)CC | – | 1.28 µM (active) |
| CN1C(=O)N(C)C(O)C1O (stereo unspecified) | inactive | – |
| O=C(Cl)c1cc(C(=O)Cl)cc(C(=O)Cl)c1 | – | 26.4 µM (active) |

— PubChem BioAssay (EPA / NIEHS)
